In PubChem BioAssay AID2685 (National Center for Advancing Translational Sciences (NCATS), 2010):
Out of some 320,000 compounds screened, about 2,100 (0.66%) were called active. Another 53% or so got no clear call; they are omitted. The call rests on the fitted dose curve; in most records, active means well fitted inhibition curve with a large enough effect in the signal ratio, with a control signal flat (not every such curve was filed as active); inconclusive means small, poorly fitted or top-dose-only effect, or effect the other way, or a change in a side signal; inactive means flat fitted curve, though single readings scatter; the % refers to the signal ratio. This excerpt belongs to a sample that is enriched for actives.

Assay: qHTS Assay for Lipid Storage Modulators in Drosophila S3 Cells;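 on cell number change: cells counted by Cell Tracker Red CMTPX staining in the red channel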
Details: BODIPY lipid droplet fluorescence, 18-24 h, cells fed with added oleic acid; cell number change: measured here: cell count max response; series mostly up to 46.1 µM
Outline: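 Drosophila S3 cells got compounds at several concentrations plus oleic acid (400 uM solution). Laser-scanning cytometry with 488 nm excitation read lipid droplets at 500-530 nm and cells at 575-640 nm. Percent activity was relative to 20 uM Triacsin C.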
Potency means the concentration at half of the fitted maximal effect.

| SMILES | Potency | cell number change [%] |
| --- | --- | --- |
| CCN1C(=O)[C@@H]2[C@@H](c3ccc(-c4ccc(OC)cc4)c(OC)c3)N3CCCC[C@@]3(C(=O)OC)[C@@H]2C1=O | 9.2 µM (active) | 24.8 |
| CCC1CN(C(=O)N2CCC(C(=O)NCCc3ccccc3)CC2)c2ccccc2O1 (stereo not drawn) | inactive | -2.95 |
| COc1cccc(NC(=O)Cn2nnc(C(=O)NCCc3ccccc3)c2N)c1 | 20.6 µM (active) | 2.67 |
| CCOCCCNC(=S)N(Cc1ccccc1)Cc1nc2ccccc2c(=O)[nH]1 | 0.92 µM (active) | 5.59 |
| CCOc1ccccc1N=C1SC(CC(=O)Nc2ccc(OC)cc2OC)C(=O)N1CCC1=CCCCC1 (stereo not drawn) | 25.9 µM (active) | -18.8 |
| Cc1ccc(NC(=O)N(CCC(=O)O)Cc2ccccc2)cc1 | inactive |  |
| COc1cc(S(=O)(=O)NCc2ccccn2)c(OC)cc1Cl | inactive | 4.19 |
| O=C(O)C(CCCCN1C(=O)c2ccccc2C1=O)N1C(=O)c2ccccc2C1=O (stereo not drawn) | 29.1 µM (active) | -7.36 |
| C=CCn1c(CCNC(=O)c2cccs2)nnc1SCC(=O)c1cccc([N+](=O)[O-])c1 | inactive | 21.8 |
| Clc1ccc(OCc2cn3cccnc3n2)c2ncccc12 | inactive |  |
| Cc1ccc(NC(=S)NC(C)CCc2ccccc2)cc1C (stereo not drawn) | inactive | 23.4 |
| Cc1ccc(CCN=c2c([N+](=O)[O-])nn(-c3ccccc3)n2O)cc1 | inactive |  |
| COc1cccc(/C=C2/C(=O)NN(c3ccccc3)C2=O)c1 | inactive | 0.215 |
| COc1ccc(C(C)NC(=O)C2C(=O)NC3(C)CC2c2ccccc2O3)cc1 (stereo not drawn) | inactive | -6.03 |
| CCOC(=O)C1=C(N)N2C(=O)C(C)SC2=C(C(=O)OC)C1c1ccccc1OC (stereo not drawn) | inactive | -22.7 |
| Cc1ccc(N(C)S(=O)(=O)c2c[nH]c3ccc([N+](=O)[O-])cc23)cc1 | inactive | 2.95 |
| CCCCc1nc(C(N)=O)c2[nH]c(=O)n(-c3ccc(OC)c(OC)c3)c2n1 | inactive |  |
| Fc1ccc(-n2c(CN3CCCCC3)n[nH]c2=S)cc1 | 1.64 µM (active) | -100 |
| CC(=O)Nc1ncc(Cc2cccc(Cl)c2Cl)s1 | inactive |  |
| CCCC(=O)Nc1ccc2oc(=O)ccc2c1 | inactive | -4.63 |
| COc1ccc(-c2noc(CSc3nc4ccccc4c(=O)n3-c3ccc(C)cc3)n2)cc1 | inactive | 13.3 |
| O=C(CNC(=O)COc1ccccc1)NCc1ccccc1F | inactive | 0.16 |
| COc1ccc(Cl)cc1NC(=O)CN(C)C1CCCCC1 | inactive | -8.15 |
| O=C(Nc1nc2ccccc2[nH]1)c1ccc(OC(F)F)cc1 | inactive | -15.1 |

| SMILES | Potency | cell number change [%] |
| --- | --- | --- |
| C=CCC1(N(C(C)=O)c2ccccc2C)CCCCC1 | inactive | -21.1 |
| Cc1ccc(OCC(=O)NCCCNC(=O)c2ccncc2)cc1 | inactive | 0.901 |
| S=C(NCc1ccccc1)NCc1cccc(Cl)c1 | inactive | 7.23 |
| COc1cccc(N2C(=NC(=O)C3CCCCC3)SC3CS(=O)(=O)CC32)c1 (stereo not drawn) | inactive | -4.58 |
| COc1ccc(CNC(=O)C(C)n2nc(C)c3c(C)n(-c4ccccc4)nc3c2=O)c(OC)c1 (stereo not drawn) | inactive | 1.47 |
| Cc1ccc(S(=O)(=O)N(C)c2ccc(C(=O)NCC(c3ccco3)N(C)C)cc2)cc1 (stereo not drawn) | 1.64 µM (active) | -16.7 |
| COc1cccc(NC(=O)Cn2c3ccccc3c3nc4n(c(=O)c32)CCCS4)c1 | inactive |  |
| CC(C(=O)NC1CCS(=O)(=O)C1)N1C(=O)/C(=C/c2ccc(Cl)cc2)SC1=S (stereo not drawn) | 20.6 µM (active) | -12.5 |
| Cc1ccc(C(=O)CCC(=O)OCC(=O)N(CC(C)C)c2c(N)n(Cc3ccccc3)c(=O)[nH]c2=O)cc1 | inactive | 20.5 |
| CCOc1ccc(/C=C/c2nc(C#N)c(NCCCN(C)C)o2)cc1 | inactive | -6.82 |
| Cc1ccc(-c2nc3ccccc3[nH]2)cn1 | inactive | 10.6 |
| O=C(Nc1ccc2c(c1)OCCO2)c1ccc(Cl)c([N+](=O)[O-])c1 | 16.4 µM (active) | -0.392 |
| NC(=O)c1ccc(N=Nc2c(O)c3ccccc3[nH]c2=O)cc1 | inactive | 9.46 |
| CC(=O)Nc1cccc(C(=O)NC(C)c2ccc(-n3ccnc3)cc2)c1 (stereo not drawn) | inactive |  |
| CC1OC2(OC1C)C(=O)Nc1ccccc12 (stereo not drawn) | inactive |  |
| O=C(OCC(=O)N(C1CCCCC1)C1CCCCC1)c1ccc(O)cc1 | inactive | 3.31 |
| Cc1ccc2oc(C(=O)N3CCC(C(N)=O)(N4CCCCC4)CC3)c(C)c2c1 | 18.4 µM (active) | -4.2 |
| COC(=O)c1cc(OC)c(OC)c(OC)c1NC(=O)c1ccc(S(=O)(=O)N(C)C)cc1 | inactive | -4.59 |
| O=C(NC1CCCCC1)C1CCN(C(=O)c2ccccc2Cl)CC1 | inactive | -4.35 |
| Cc1cn(C2CCC(CO)O2)c(=O)[nH]c1=O (stereo not drawn) | inactive | 27 |
| COC(=O)CSc1nc(N2CCOCC2)c2c(c1C#N)CC(C)(C)N(C)C2 | inactive | 15.3 |
| COc1ccc(C2=NOC(C(=O)Nc3ccc4c(c3)OCO4)C2)cc1 (stereo not drawn) | inactive | 14.2 |
| COc1cc(CC(=O)OCC(=O)Nc2ccc(S(=O)(=O)N3CCCC3)cc2)cc(OC)c1OC | inactive | -19.3 |
| CCOc1ccccc1OCCCNCc1ccccc1 | inactive | 2.07 |
